Screens deposited in PubChem by National Center for Advancing Translational Sciences (NCATS).
Pf growth 96h: inhibits malaria parasite growth, 96 h | Potency, µM (titrated, usually from 28.7 µM), inactives show top-dose activity change, negative = inhibition, hits mostly inhibitors | 320,000 tested, 6.9% active | P. falciparum luciferase reporter growth, 96 h; further: potency means the concentration at half of the fitted maximal effect; on the % scale 0 is the no-effect control and ±100 the full control effect
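Luminescence readout: decreased luciferase signal marks inhibited growth of reporter-expressing P. falciparum in infected red cells (2% hematocrit, 0.05% parasitemia final), exposed to compound two generations (96 h, 37 C, 5% CO2).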
CHX counter: affects cycloheximide protein synthesis inhibition readout, counter-screen; 300,000 tested, 12% active; AID 2314; cell reporter, cycloheximide protein synthesis inhibition counterscreen; max response, %; in the data active means max response mostly above about 13%, no sharp cut-off; inactive means mostly below about 14%; further: read at 38.3 µM for the half of the compounds with a filed dose; 0% is about no effect
Shiga toxin inh: Shiga toxin inhibition | inhibition, % at 38.7 µM | Vero cells, Shiga toxin protein synthesis inhibition reporter | AID 2315 | 290,000 tested, 9.2% active; in the data active means inhibition mostly above about 28%, no sharp cut-off; inactive means mostly below about 43%; further: 0% is about no effect
Pf growth 48h: P. falciparum growth inhibition at 48 hours (one generation); Potency, µM (top dose mostly 28.7 µM), for the others: at the highest dose activity change, negative = inhibition, actives largely listed as inhibitors; AID 504832; P. falciparum luciferase growth in erythrocytes, 48 h; 310,000 tested, 5.9% active; further: potency means the concentration at half of the fitted maximal effect; on the % scale 0 is the no-effect control and ±100 the full control effect
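Erythrocytes infected with P. falciparum carrying an integrated firefly luciferase reporter (2% hematocrit, 0.1% parasitemia final) were exposed to compounds in RPMI 1640 with 0.5% Albumax at 37 C, 5% CO2. Growth inhibition was scored as reduced luminescence.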
Starred values were filed as active, the others as inactive. The list is not random: actives were taken first. Their share in the collection is about 21%. Unless noted, the call rests on the fitted dose curve; in most records, active means well fitted inhibition curve with a large enough effect; inconclusive means small, poorly fitted or top-dose-only effect, or another doubt; inactive means no such curve, though single readings can be large or run the other way.

How did O=C(NCC(=O)N(Cc1ccccc1)C(C(=O)NC1CCCC1)c1ccncc1)c1ccco1 (stereo unspecified) do in these assays?
Pf growth 96h: inconclusive; CHX counter: 20*; Shiga toxin inh: 15; Pf growth 48h: inconclusive

What do the screens show for `O=C(CCOc1ccccc1)Nc1ccccc1F`?
Pf growth 96h: 4%; CHX counter: 32*; Shiga toxin inh: 74*; Pf growth 48h: 42%

Results for O=C1CC(SC(=NCc2ccc3c(c2)OCO3)Nc2ccccc2)C(=O)N1 (stereo unspecified) ?
Pf growth 96h: -17%; CHX counter: 0; Shiga toxin inh: 15; Pf growth 48h: 10%

Results for C=CCNC(=S)N/N=C/c1ccc(-c2ccc(OC)cc2)o1 ?
Pf growth 96h: inconclusive; CHX counter: 16; Shiga toxin inh: 51; Pf growth 48h: 5.2µM*

How did O=C(c1cnn(C(=O)c2ccccc2)c1)c1ccccc1O do in these assays?
Pf growth 96h: 12%; CHX counter: 14; Shiga toxin inh: 31; Pf growth 48h: 12%

Results for Cc1ccc(C[C@H](C(=O)O)N2C(=O)c3ccc(C(=O)O)cc3C2=O)c(C)c1 ?
Pf growth 96h: 13%; CHX counter: -1; Shiga toxin inh: 8; Pf growth 48h: inconclusive

What do the screens show for `Clc1cccc(Nc2nc(-c3ccncc3)nc3ccccc23)c1`?
Pf growth 96h: 0.93µM*; CHX counter: 5; Shiga toxin inh: 44; Pf growth 48h: -17%

How did COc1ccc(CN2CCN(Cc3ccon3)CC2CCO)c(C)c1C (stereo unspecified) do in these assays?
Pf growth 96h: 32%; CHX counter: 7; Shiga toxin inh: -2; Pf growth 48h: 5%

How did CCOC(=O)C1=C(CN2CCSCC2)NC(=O)NC1c1cc(C)ccc1C (stereo unspecified) do in these assays?
Pf growth 96h: -1%; CHX counter: -3; Shiga toxin inh: -2; Pf growth 48h: 12µM*

Results for Cc1ccc(NC(=O)N2CCN(C)CC2)cc1NC(=O)N1CCN(C)CC1 ?
Pf growth 96h: 42%; CHX counter: 12*; Shiga toxin inh: 49; Pf growth 48h: 28%

Results for CC(=O)Nc1cccc(NC(=O)c2cccc(S(=O)(=O)N3CCN(Cc4ccccc4)CC3)c2)c1 ?
Pf growth 96h: 10µM*; Pf growth 48h: 10µM*

Results for C/C(=N/NC(=O)Nc1ccccc1)c1ccc(C)cc1 ?
Pf growth 96h: 17%; CHX counter: -3; Shiga toxin inh: 29*; Pf growth 48h: 7%

What do the screens show for `CC(=O)O[C@@H]1[C@@H](O)CN[C@@H]1Cc1ccccc1`?
CHX counter: -13; Shiga toxin inh: -29

Results for Clc1ccc(-c2cc(COc3ccccc3)on2)cc1 ?
Pf growth 96h: 155%; CHX counter: 38*; Shiga toxin inh: 105*; Pf growth 48h: 232%

Results for CCCCOC(=O)C1=C(C)NC(=O)NC1c1ccc(N(C)C)cc1 (stereo unspecified) ?
Pf growth 96h: 176%; CHX counter: -2; Shiga toxin inh: -7; Pf growth 48h: 18%

How did O=C(CCC(=O)N1CCN(c2ccc(C(F)(F)F)cn2)CC1)c1cccs1 do in these assays?
Pf growth 96h: -13%; Pf growth 48h: -21%

What do the screens show for `O=C(c1ccc2ccccc2c1)C1CCCN(C(=O)CN2C(=O)CSC2=O)C1` (stereo unspecified)?
Pf growth 96h: 10µM*; CHX counter: 6; Shiga toxin inh: 20; Pf growth 48h: 21%

What do the screens show for `Cc1csc(NC(=O)c2cc(C)oc2C)n1`?
Pf growth 96h: 183%; CHX counter: 28*; Shiga toxin inh: 74*; Pf growth 48h: 48%

What do the screens show for `CCOc1ccccc1-c1nnc2n1N=C(c1ccc(OC)cc1)CS2`?
CHX counter: -10; Shiga toxin inh: -5

Results for O=C(CNCC1CCCO1)NCc1ccco1 (stereo unspecified) ?
Pf growth 96h: inconclusive; CHX counter: 2; Shiga toxin inh: -1; Pf growth 48h: 35%

How did Cc1ccc(S(=O)(=O)N2CCOCC2)cc1C(=O)NC(=S)N1CC(C)OC(C)C1 (stereo unspecified) do in these assays?
Pf growth 96h: inconclusive; CHX counter: 1; Shiga toxin inh: 5; Pf growth 48h: -11%

What do the screens show for `O=C(CNC(=S)N(Cc1ccccc1)Cc1cccnc1)NC1CCCCC1`?
Pf growth 96h: 9.3µM*; CHX counter: -3; Shiga toxin inh: -8; Pf growth 48h: inconclusive

Results for COc1ccc(C2SCCN2C(=S)Nc2ccc(Cl)cc2)cc1 (stereo unspecified) ?
Pf growth 96h: inconclusive; CHX counter: 29*; Shiga toxin inh: 24; Pf growth 48h: inconclusive

What do the screens show for `O=C(Nc1cccc(S(=O)(=O)Nc2ccc(Cl)cc2)c1)c1cc2c(s1)CCCC2`?
Pf growth 96h: inconclusive; CHX counter: 7; Shiga toxin inh: -13; Pf growth 48h: 31%

What do the screens show for `c1ccc(-c2cncnc2)cc1`?
Pf growth 96h: 16%; Pf growth 48h: 25%

What do the screens show for `COc1ccc(C)cc1NC(=O)CSc1nc2ccccc2nc1N1CCCCC1`?
Pf growth 96h: 20%; CHX counter: -2; Shiga toxin inh: -3; Pf growth 48h: 4.1µM*

What do the screens show for `O=C(Nc1ccccc1N1CCCC1)c1ccc(Cl)cc1Cl`?
Pf growth 96h: -2%; CHX counter: -2; Shiga toxin inh: 28; Pf growth 48h: 0%

Results for CC(C)CCNC(=O)CCc1nnc2n(CCCOC(C)C)c(=O)c3ccccc3n12 ?
Pf growth 96h: 26%; CHX counter: -4; Shiga toxin inh: -5; Pf growth 48h: inconclusive

How did COc1ccc(CNC(=O)c2ccc(Cn3nc(C)cc3C)o2)cc1 do in these assays?
Pf growth 96h: 1.5µM*; CHX counter: -1; Shiga toxin inh: -6; Pf growth 48h: 3%

Results for COc1ccc(C2Nc3ccccc3C(=O)N2Cc2ccccc2)cc1COc1ccc(Cl)cc1Cl (stereo unspecified) ?
Pf growth 96h: 6%; Pf growth 48h: 1.7µM*
